Test results as given in PubChem BioAssay (NCI).
The panel holds about 83,000 compounds, 20% with a hit somewhere; the sample as a whole holds those more often.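 A percent growth of 40 corresponds to 60% growth inhibition; 0 means no net growth; -100 means all cells died. Active threshold: below 10.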 The source made the active and inactive calls.

Legend:
Assay in all cases: NCI-60 one-dose screen, 48 h (100 = growth as untreated, 0 = no growth, -100 = all killed)
Conditions in all cases: 10 µM unless noted
BT-549 breast = system: BT-549 breast
MDA-MB-435 melanoma = system: MDA-MB-435 melanoma
SW-620 colon = system: SW-620 colon
MCF7 breast = system: MCF7 breast
HCT-116 colon = system: HCT-116 colon
HCC-2998 colon = system: HCC-2998 colon
KM12 colon = system: KM12 colon

| Compound | growth (BT-549 breast) | growth (MDA-MB-435 melanoma) | growth (SW-620 colon) | growth (MCF7 breast) | growth (HCT-116 colon) | growth (HCC-2998 colon) | growth (KM12 colon) |
| --- | --- | --- | --- | --- | --- | --- | --- |
| COc1ccc(C(=O)/C=C/c2ccc(OCc3ccc(C)cc3)c(OC)c2)cc1OC | 73.2% (inactive) | 82.6% (inactive) | 45.5% (inactive) | 25.9% (inactive) | 25.3% (inactive) | 91.1% (inactive) | 51.5% (inactive) |
| COc1ccc(-c2nc3ccc(-c4nnc(SCC(=O)Nc5ccc(C(=O)/C=C/c6ccccc6)cc5)o4)cc3[nH]2)cc1OC | 94.1% (inactive) | 106% (inactive) | 104% (inactive) | 78.3% (inactive) | 89.7% (inactive) | 123% (inactive) | 99% (inactive) |
| NS(=O)(=O)c1cccc(Nc2nc(SCC(=O)c3ccc(Br)cc3)nc3ccccc23)c1 | -40.8% (active) | 75.3% (inactive) | 63.7% (inactive) | 32.4% (inactive) | 38.9% (inactive) | 86.1% (inactive) | 69.7% (inactive) |
| COc1ccc(/C=C2\SC(=Nc3cc(C)[nH]n3)NC2=O)cc1 | 90.5% (inactive) | 92.4% (inactive) | 97.1% (inactive) | 85.5% (inactive) | 97.2% (inactive) | 99.8% (inactive) | 89.8% (inactive) |
| CN(C)CCCOc1c2ccc(Cl)cc2nc2c1oc1ccccc12 | 8.05% (active) | -51.9% (active) | 9.59% (active) | -18.6% (active) | 1.47% (active) | -58.1% (active) | 0.963% (active) |
| CN(C)CCCOc1c2ccccc2nc2c1oc1ccc(Cl)cc12 | 19.2% (inactive) | -19.8% (active) | -3.7% (active) | -16.6% (active) | 10.9% (inactive) | 11.1% (inactive) | 1.62% (active) |
| COc1ccc(-c2nn3c(-c4ccccc4F)nnc3s2)cc1 | 50.9% (inactive) | -4.46% (active) | 34.4% (inactive) | 36.8% (inactive) | 42% (inactive) | 70% (inactive) | 31.8% (inactive) |
| COc1ccc(/C=N/Nc2ccnc3cc(Cl)ccc23)cc1Cl | -79.8% (active) | -84.1% (active) | -89% (active) | -12.2% (active) | -89.4% (active) | -39.9% (active) | -88.6% (active) |
| COc1cc(N=Cc2sc(Nc3nccs3)nc2O)cc(OC)c1OC | 93.6% (inactive) | 87.9% (inactive) | 97.3% (inactive) | 71.5% (inactive) | 94.2% (inactive) | 111% (inactive) | 89.9% (inactive) |
| Fc1ccc(-c2nc(C(Cl)Cl)nc3cc(-c4ccccc4)nn23)cc1 | 52.3% (inactive) | 3.93% (active) | -35.7% (active) | 21.5% (inactive) | 5.36% (active) | -34.7% (active) | -12% (active) |
| COc1ccccc1/C=C/C=N/NC1=NC2C(S1)N(C)C(=O)N2C (stereo not drawn) | 67.8% (inactive) | -57.1% (active) | 20.9% (inactive) | 19.9% (inactive) | 35.9% (inactive) | 68.3% (inactive) | 18.2% (inactive) |
| Clc1ccc2c(OCCCN3CCOCC3)c3oc4ccccc4c3nc2c1 | 80.1% (inactive) | 33.2% (inactive) | 19.2% (inactive) | 10.4% (inactive) | 17.7% (inactive) | 46% (inactive) | 33.1% (inactive) |
| Cc1ccc(C(=O)Nc2cccc(C(F)(F)F)c2)cc1Nc1nc(-c2cnccn2)nc2c1cnn2C | 143% (inactive) | 35.9% (inactive) | 58.4% (inactive) | 73.2% (inactive) | 35.6% (inactive) | 47.9% (inactive) | 56.6% (inactive) |
| COc1ccc(C(=O)/C=C/c2ccc(OCc3ccc(Cl)cc3)c(OC)c2)cc1OC | 62.1% (inactive) | 79.4% (inactive) | 43.1% (inactive) | 20.4% (inactive) | 20.8% (inactive) | 84.3% (inactive) | 54.9% (inactive) |
| O=C(N/N=C/c1ccc(Cl)s1)c1[nH]c2ccc(Br)cc2c1-c1ccccc1 | -18.1% (active) | -8.88% (active) | 25% (inactive) | 7.95% (active) | -27.5% (active) | 19.9% (inactive) | 10.5% (inactive) |
| CCOC(=O)c1c(Nc2ccccc2)nn2c(N)c(C#N)c(-c3ccc(Cl)cc3)nc12 | 96.7% (inactive) | 70.3% (inactive) | 65.8% (inactive) | 65.2% (inactive) | 59.9% (inactive) | 83.5% (inactive) | 64.1% (inactive) |
| CC(C)(C)Nc1nc2c(OCCc3ccccc3)cccn2c1-c1ccc(Cl)cc1 | 47.7% (inactive) | 19.2% (inactive) | 41% (inactive) | 0.0476% (active) | 8.63% (active) | 24.7% (inactive) | 32.7% (inactive) |

| Compound | growth (BT-549 breast) | growth (MDA-MB-435 melanoma) | growth (SW-620 colon) | growth (MCF7 breast) | growth (HCT-116 colon) | growth (HCC-2998 colon) | growth (KM12 colon) |
| --- | --- | --- | --- | --- | --- | --- | --- |
| CN1C(=O)N(c2ccccc2)C2N=C(N/N=C/c3ccccc3)SC21 (stereo not drawn) | 52.4% (inactive) | -24.9% (active) | 15.2% (inactive) | 24% (inactive) | 22.5% (inactive) | 51.5% (inactive) | 22% (inactive) |
| NS(=O)(=O)c1cccc(Nc2nc(SCC(=O)c3ccc([N+](=O)[O-])cc3)nc3ccccc23)c1 | -4.45% (active) | 51.3% (inactive) | 69.2% (inactive) | 11.7% (inactive) | 36.8% (inactive) | 54.3% (inactive) | 38.4% (inactive) |
| c1ccc2c(NCCCn3ccnc3)c3oc4ccccc4c3nc2c1 | 21.6% (inactive) | 3.7% (active) | -16.9% (active) | -11.4% (active) | 6.12% (active) | 0.465% (active) | 7.47% (active) |
| COc1cc(-c2nc3ccc(-c4nnc(SCC(=O)Nc5ccc(C(C)=O)cc5)o4)cc3[nH]2)cc(OC)c1OC | 108% (inactive) | 108% (inactive) | 101% (inactive) | 92.6% (inactive) | 106% (inactive) | 112% (inactive) | 101% (inactive) |
| CCCCN1C(=O)/C(=c2\sc3n(c2=O)C2C(NN=3)N(CC)C(=O)N2CC)c2cc(Cl)ccc21 (stereo not drawn) | 85% (inactive) | 6.07% (active) | 58.2% (inactive) | 27.5% (inactive) | 56.7% (inactive) | 101% (inactive) | 55.8% (inactive) |
| COc1ccc(-c2cc(C(=O)N=Nc3c(O)[nH]c4ccccc34)c3ccccc3n2)cc1OC | 113% (inactive) | 98.1% (inactive) | 93.8% (inactive) | 89.9% (inactive) | 101% (inactive) | 97.8% (inactive) | 92% (inactive) |
| O=C(CCN1C(=O)/C(=C/c2ccccc2)SC1=S)N1CCOCC1 | 104% (inactive) | 81.9% (inactive) | 79% (inactive) | 40.9% (inactive) | 89.6% (inactive) | 112% (inactive) | 84.3% (inactive) |
| Cc1cccc2sc(/N=C(\N)C(Cl)(Cl)Cl)nc12 | 117% (inactive) | 103% (inactive) | 103% (inactive) | 85% (inactive) | 101% (inactive) | 111% (inactive) | 97.5% (inactive) |
| CN(C)c1ccc(/C=c2\sc3nc4ccccc4n3c2=O)cc1 | 118% (inactive) | 101% (inactive) | 102% (inactive) | 70.3% (inactive) | 105% (inactive) | 107% (inactive) | 104% (inactive) |
| Cc1nc(-c2cc3ccccc3oc2=O)ccc1C(=O)/C=C/c1ccc(N2CCOCC2)cc1 | 76.9% (inactive) | -21.1% (active) | 83.5% (inactive) | 51.6% (inactive) | 89.1% (inactive) | 83.9% (inactive) | 68.9% (inactive) |
| OC1CCN(CCCOc2c3ccc(Cl)cc3nc3c2oc2ccc(Cl)cc23)CC1 | 46.6% (inactive) | -70.4% (active) | -82.6% (active) | -79.7% (active) | 12.3% (inactive) | 36.8% (inactive) | -74.3% (active) |
| Nc1ncc(-c2ccc3ncnc(N4CCc5cc(F)c(Cl)cc54)c3c2)cc1CO | -31.1% (active) | -34.4% (active) | 11.1% (inactive) | 4.61% (active) | 6.3% (active) | 8.47% (active) | 0.831% (active) |
| COc1cc(-c2ccc3ncnc(NC(C)c4ccccc4)c3c2)cnc1OC (stereo not drawn) | 32.6% (inactive) | 69.6% (inactive) | 69.2% (inactive) | 23.7% (inactive) | 76.8% (inactive) | 69.8% (inactive) | 75.3% (inactive) |
| CCOC(=O)c1c(Nc2ccccc2)nn2c(N)c(C#N)c(-c3ccccc3)nc12 | 95% (inactive) | 75.3% (inactive) | 81.6% (inactive) | 60.1% (inactive) | 78.3% (inactive) | 97% (inactive) | 77.7% (inactive) |
| COc1ccc(/C=C/C(=O)c2ccc(NC(=O)CSc3nnc(-c4ccc5nc(-c6ccc(Cl)cc6)[nH]c5c4)o3)cc2)cc1 | 85% (inactive) | 98.1% (inactive) | 106% (inactive) | 79.7% (inactive) | 93.4% (inactive) | 118% (inactive) | 99.7% (inactive) |
| C[C@@H](Nc1c(C#N)cnc2ccc(-c3cnc(N)nc3)cc12)c1ccccc1 | -14.1% (active) | 11% (inactive) | 14.9% (inactive) | 10.9% (inactive) | 5.6% (active) | 32% (inactive) | 18.6% (inactive) |
| COc1cc(/C=C/C(=O)c2cc(OC)c(OC)c(OC)c2)ccc1Oc1nc(NCCO)nc(N2CCOCC2)n1 | -25.1% (active) | 4.93% (active) | -33.6% (active) | 8.4% (active) | -79.3% (active) | -17.5% (active) | -44.6% (active) |
